Results taken from PubChem BioAssay (NCI).
This is part of a sample that, as a whole, favours compounds with a hit. Of some 79,000 tested, about 15% had one in any assay. Values without a mark were called inactive. The source made the active and inactive calls. Cut-off read from the data, not from the text of the source: active = growth inhibition above about 70%; inactive = the rest.

Columns and labels:
[1] = NCI Yeast Anticancer Drug Screen. Data for the rad52 strain (AID 147);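 note: 0% = growth of vehicle-treated control cultures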; settings: S. cerevisiae rad52 mutant growth inhibition, stronger effect = higher value
Summary of the method: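 Yeast strain carrying a DNA damage repair alteration was exposed to test compounds. Growth inhibition was measured relative to vehicle-treated controls.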

[2] = NCI Yeast Anticancer Drug Screen. Data for the wt1 strain (AID 149);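 note: 0% = growth of vehicle-treated wt1 cultures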; settings: S. cerevisiae wt1 strain (SPY 50644) growth inhibition, stronger effect = higher value
Summary of the method: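 The wt1 strain was treated with compounds, and growth was compared with vehicle-treated cultures to give inhibition.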

[3] = NCI Yeast Anticancer Drug Screen. Data for the rad50EPP+ strain (AID 151);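 note: 0% = growth of vehicle-treated control cultures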; settings: S. cerevisiae rad50 mutant strain, stronger effect = higher value
Summary of the method: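 Yeast strain carrying rad50 alteration (rad50EPP+) exposed to compounds; growth inhibition measured relative to vehicle-treated controls.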

[4] = NCI Yeast Anticancer Drug Screen. Data for the rad50 strain (AID 155);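 note: 0% = growth of vehicle-only cultures of the same strain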; settings: S. cerevisiae rad50 strain growth inhibition, stronger effect = higher value
Summary of the method: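 Cells are treated with compound, grown, and their growth is then scored against vehicle-only cultures of the same repair-deficient yeast strain.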

[5] = NCI Yeast Anticancer Drug Screen. Data for the mec2-1 strain (AID 157); settings: S. cerevisiae mec2-1 strain, stronger effect = higher value
Summary of the method: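 mec2-1 yeast strain, carrying an alteration in DNA damage repair or cell cycle control, was exposed to compounds; growth inhibition was measured relative to vehicle-treated controls.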

[6] = NCI Yeast Anticancer Drug Screen. Data for the rad14 strain (AID 159);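 note: 0% = growth of vehicle-treated control cultures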; settings: S. cerevisiae rad14 strain growth inhibition, stronger effect = higher value
Summary of the method: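 Readout: yeast growth inhibition, referenced to vehicle-only cultures. Strain bears a defined alteration in DNA damage repair.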

[7] = NCI Yeast Anticancer Drug Screen. Data for the sgs1 mgt1 strain (AID 161);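 note: 0% = growth of cultures given vehicle only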; settings: S. cerevisiae sgs1 mgt1 strain, stronger effect = higher value
Summary of the method: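 Growth of a repair-deficient yeast mutant was monitored after compound treatment and expressed as inhibition relative to vehicle-treated cultures.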

[8] = NCI Yeast Anticancer Drug Screen. Data for the CLN2oe strain (AID 163);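 note: 0% = growth of vehicle-only control cultures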; settings: S. cerevisiae CLN2oe strain, stronger effect = higher value
Summary of the method: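 Yeast cells carrying a defined cell-cycle control alteration were exposed to test compounds. Growth inhibition was scored against vehicle-treated control cultures.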

[9] = NCI Yeast Anticancer Drug Screen. Data for the cln2 rad14 strain (AID 165);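 note: 0% = growth equal to vehicle treated cultures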; settings: S. cerevisiae cln2 rad14 strain, stronger effect = higher value
Summary of the method: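 Yeast carrying cln2 and rad14 alterations (cell cycle control and DNA damage repair) were exposed to compounds. Growth inhibition was measured against vehicle-treated controls.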

[10] = NCI Yeast Anticancer Drug Screen. Data for the bub3 strain (AID 167); settings: S. cerevisiae bub3 mutant strain, stronger effect = higher value
Summary of the method: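 Part of a panel of yeast mutants defective in DNA damage repair or cell cycle regulation. Each strain is grown with compound, and inhibition is calculated relative to solvent-treated cultures.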

[11] = NCI Yeast Anticancer Drug Screen. Data for the wt2 strain (AID 169);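 note: 0% = growth of vehicle-treated yeast cultures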; settings: S. cerevisiae wt2 strain growth inhibition, stronger effect = higher value
Summary of the method: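 Yeast cells were exposed to test compounds, and growth inhibition was measured relative to vehicle-treated controls.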

[12] = NCI Yeast Anticancer Drug Screen. Data for the mlh1 strain (AID 171);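 note: 0% = growth of vehicle-treated control cultures of the same strain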; settings: S. cerevisiae mlh1 strain growth inhibition, stronger effect = higher value
Summary of the method: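 Yeast carrying a defined genetic alteration in DNA damage repair or cell cycle control were exposed to test compounds. Growth inhibition was measured relative to vehicle-treated controls.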

[13] = NCI Yeast Anticancer Drug Screen. Data for the sgs1 strain (AID 173);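 note: 0% = growth of vehicle-only control cultures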; settings: S. cerevisiae sgs1 mutant, stronger effect = higher value
Summary of the method: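 Yeast mutant strains carrying defined defects in DNA damage repair or cell cycle control were exposed to test compounds. Growth inhibition was scored against vehicle-treated controls.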

[14] = NCI Yeast Anticancer Drug Screen. Data for the mlh1 rad18 strain (AID 175); settings: S. cerevisiae mlh1 rad18 strain growth inhibition, stronger effect = higher value
Summary of the method: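 Growth inhibition of the yeast strain was measured after compound exposure and expressed relative to vehicle-treated controls. The strain carries defined defects in DNA damage repair.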

[15] = NCI Yeast Anticancer Drug Screen. Data for the rad18 strain (AID 177); settings: S. cerevisiae rad18 mutant growth inhibition, stronger effect = higher value
Summary of the method: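 Yeast carrying a defined DNA damage repair alteration were exposed to compounds. Growth inhibition was expressed relative to vehicle-treated controls.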

[16] = at 5.0 µM (retest, dose inferred, filed as 0.5)
[17] = at 50.0 µM (retest, dose inferred, filed as 5.0)

CN[C@@H]1C[C@H]2O[C@@](C)([C@@H]1OC)n1c3ccccc3c3c4c(c5c6ccccc6n2c5c31)C(=O)N[C@@H]4O
growth inhibition ([1]; at 1.2 µM): 11% | growth inhibition ([1]; at 3.7 µM): 35% | growth inhibition ([1]; at 11.0 µM): 22% | growth inhibition ([1]; at 33.0 µM): 24% | growth inhibition ([1]; at 100.0 µM): 38% | growth inhibition ([2]; at 1.2 µM): -24% | growth inhibition ([2]; at 3.7 µM): 16% | growth inhibition ([2]; at 11.0 µM): 15% | growth inhibition ([2]; at 33.0 µM): 7% | growth inhibition ([2]; at 100.0 µM): 8% | growth inhibition ([3]; at 1.2 µM): -23% | growth inhibition ([3]; at 3.7 µM): -18% | growth inhibition ([3]; at 11.0 µM): -9% | growth inhibition ([3]; at 33.0 µM): -11% | growth inhibition ([3]; at 100.0 µM): 21% | growth inhibition ([4]; at 1.2 µM): -34% | growth inhibition ([4]; at 3.7 µM): -41% | growth inhibition [4, 16]: -17% | growth inhibition ([4]; at 11.0 µM): -23% | growth inhibition ([4]; at 33.0 µM): -33% | growth inhibition [4, 17]: 6% | growth inhibition ([4]; at 50.0 µM): 50.4% | growth inhibition ([4]; at 100.0 µM): 2% | growth inhibition ([5]; at 1.2 µM): -53% | growth inhibition ([5]; at 3.7 µM): -44% | growth inhibition [5, 16]: -9% | growth inhibition ([5]; at 11.0 µM): -36% | growth inhibition ([5]; at 33.0 µM): -9% | growth inhibition [5, 17]: 30% | growth inhibition ([5]; at 50.0 µM): 35% | growth inhibition ([5]; at 100.0 µM): 19% | growth inhibition ([6]; at 1.2 µM): -31% | growth inhibition ([6]; at 3.7 µM): -34% | growth inhibition ([6]; at 11.0 µM): -31% | growth inhibition ([6]; at 33.0 µM): -9% | growth inhibition ([6]; at 100.0 µM): 67% | growth inhibition [7, 16]: -1% | growth inhibition [7, 17]: 24% | growth inhibition ([7]; at 50.0 µM): 16.4% | growth inhibition ([8]; at 1.2 µM): -8% | growth inhibition ([8]; at 3.7 µM): -8% | growth inhibition ([8]; at 11.0 µM): 5% | growth inhibition ([8]; at 33.0 µM): 12% | growth inhibition ([8]; at 100.0 µM): 20% | growth inhibition [9, 16]: 13% | growth inhibition [9, 17]: 38% | growth inhibition ([9]; at 50.0 µM): 22.4% | growth inhibition ([10]; at 1.2 µM): -11% | growth inhibition ([10]; at 3.7 µM): -10% | growth inhibition [10, 16]: 30% | growth inhibition ([10]; at 11.0 µM): 13% | growth inhibition ([10]; at 33.0 µM): 32% | growth inhibition [10, 17]: 83% (active) | growth inhibition ([10]; at 50.0 µM): 74.5% (active) | growth inhibition ([10]; at 100.0 µM): 74% (active) | growth inhibition ([11]; at 1.2 µM): -36% | growth inhibition ([11]; at 3.7 µM): -16% | growth inhibition ([11]; at 11.0 µM): 15% | growth inhibition ([11]; at 33.0 µM): -21% | growth inhibition ([11]; at 100.0 µM): 21% | growth inhibition ([12]; at 1.2 µM): -20% | growth inhibition ([12]; at 3.7 µM): -12% | growth inhibition ([12]; at 11.0 µM): -16% | growth inhibition ([12]; at 33.0 µM): 0% | growth inhibition ([12]; at 100.0 µM): -7% | growth inhibition ([13]; at 1.2 µM): -1% | growth inhibition ([13]; at 3.7 µM): -5% | growth inhibition ([13]; at 11.0 µM): 1% | growth inhibition ([13]; at 33.0 µM): 8% | growth inhibition ([13]; at 100.0 µM): 43% | growth inhibition [14, 16]: 2% | growth inhibition [14, 17]: 31% | growth inhibition ([14]; at 50.0 µM): 25.7% | growth inhibition ([15]; at 1.2 µM): -8% | growth inhibition ([15]; at 3.7 µM): -7% | growth inhibition ([15]; at 11.0 µM): -3% | growth inhibition ([15]; at 33.0 µM): 10% | growth inhibition ([15]; at 100.0 µM): 25%

O/N=C/C1c2ccccc2-c2ccccc21
growth inhibition ([1]; at 1.2 µM): 0% | growth inhibition ([1]; at 3.7 µM): 6% | growth inhibition ([1]; at 11.0 µM): 20% | growth inhibition ([1]; at 33.0 µM): 58% | growth inhibition ([1]; at 100.0 µM): 97% (active) | growth inhibition ([2]; at 1.2 µM): -4% | growth inhibition ([2]; at 3.7 µM): -4% | growth inhibition ([2]; at 11.0 µM): -7% | growth inhibition ([2]; at 33.0 µM): 20% | growth inhibition ([2]; at 100.0 µM): 49% | growth inhibition ([3]; at 1.2 µM): -1% | growth inhibition ([3]; at 3.7 µM): 7% | growth inhibition ([3]; at 11.0 µM): 9% | growth inhibition ([3]; at 33.0 µM): 28% | growth inhibition ([3]; at 100.0 µM): 51% | growth inhibition ([4]; at 1.2 µM): -1% | growth inhibition ([4]; at 3.7 µM): -6% | growth inhibition [4, 16]: -199% | growth inhibition ([4]; at 11.0 µM): 24% | growth inhibition ([4]; at 33.0 µM): 62% | growth inhibition [4, 17]: 58% | growth inhibition ([4]; at 50.0 µM): 56.2% | growth inhibition ([4]; at 100.0 µM): 97% (active) | growth inhibition ([5]; at 1.2 µM): 3% | growth inhibition ([5]; at 3.7 µM): 1% | growth inhibition [5, 16]: -53% | growth inhibition ([5]; at 11.0 µM): -15% | growth inhibition ([5]; at 33.0 µM): 21% | growth inhibition [5, 17]: -13% | growth inhibition ([5]; at 50.0 µM): 99% (active) | growth inhibition ([5]; at 100.0 µM): 72% (active) | growth inhibition ([6]; at 1.2 µM): -1% | growth inhibition ([6]; at 3.7 µM): -1% | growth inhibition ([6]; at 11.0 µM): 9% | growth inhibition ([6]; at 33.0 µM): 51% | growth inhibition ([6]; at 100.0 µM): 96% (active) | growth inhibition [7, 16]: -59% | growth inhibition [7, 17]: 30% | growth inhibition ([7]; at 50.0 µM): 50.8% | growth inhibition ([8]; at 1.2 µM): -3% | growth inhibition ([8]; at 3.7 µM): -3% | growth inhibition ([8]; at 11.0 µM): -6% | growth inhibition ([8]; at 33.0 µM): 2% | growth inhibition ([8]; at 100.0 µM): 53% | growth inhibition [9, 16]: -57% | growth inhibition [9, 17]: 8% | growth inhibition ([9]; at 50.0 µM): 96% (active) | growth inhibition ([10]; at 1.2 µM): -6% | growth inhibition ([10]; at 3.7 µM): -2% | growth inhibition [10, 16]: -70% | growth inhibition ([10]; at 11.0 µM): -7% | growth inhibition ([10]; at 33.0 µM): 0% | growth inhibition [10, 17]: -15% | growth inhibition ([10]; at 50.0 µM): 98.8% (active) | growth inhibition ([10]; at 100.0 µM): 59% | growth inhibition ([11]; at 1.2 µM): -1% | growth inhibition ([11]; at 3.7 µM): -2% | growth inhibition ([11]; at 11.0 µM): -3% | growth inhibition ([11]; at 33.0 µM): 22% | growth inhibition ([11]; at 100.0 µM): 70% (active) | growth inhibition ([12]; at 1.2 µM): 4% | growth inhibition ([12]; at 3.7 µM): -6% | growth inhibition ([12]; at 11.0 µM): -3% | growth inhibition ([12]; at 33.0 µM): 18% | growth inhibition ([12]; at 100.0 µM): 64% | growth inhibition ([13]; at 1.2 µM): 0% | growth inhibition ([13]; at 3.7 µM): -2% | growth inhibition ([13]; at 11.0 µM): 0% | growth inhibition ([13]; at 33.0 µM): 44% | growth inhibition ([13]; at 100.0 µM): 88% (active) | growth inhibition [14, 16]: -102% | growth inhibition [14, 17]: 39% | growth inhibition ([14]; at 50.0 µM): 97.3% (active)
